Reference: the supplement of paper PMC5940239

Tests used:
[1] = tested on: Madurella mycetomatis MM55; settings: 7 days
[2] = tested on: Madurella mycetomatis MM55; test: IC90; higher = less potent; settings: 7 days
[3] = tested on: Madurella mycetomatis MM55; test: percent growth relative to solvent control; higher = less inhibition, active = 20 or less; settings: 100 µM; 7 days

Compound	IC50 [1]	IC90 [2]	percent growth [3]
CC(C)NCC(=O)Nc1cccc(C(=O)Nc2cccc(C(F)(F)F)c2)c1	62 µM	93.7 µM	2.17% (active)
CCOc1ccc2cc(-c3nn(CC4CCN(C)CC4)c4ncnc(N)c34)ccc2c1	51.8 µM	87.8 µM	-3.52% (active)
O=C(Nc1cccc(Cl)c1)c1cnc(N2CCN(c3ccncc3)CC2)c(Cl)c1	9.3 µM	19.6 µM	6.08% (active)
CC(C)(C)n1nc(-c2ccccc2)c2c(N)ncnc21	49.4 µM	96.4 µM	10.4% (active)
CCc1c(C)nc(-n2nc(C)cc2NC(=O)c2ccccc2SC)[nH]c1=O	6.75 µM	15.1 µM	2.44% (active)
CCCc1ccc(S(=O)(=O)Nc2ccc(CN3CCN(CC4CC4)CC3)cc2)cc1	63.1 µM	91.8 µM	-0.983% (active)
N#Cc1nc(-c2ccccc2)oc1S(=O)(=O)c1ccc(Cl)cc1			31.4% (inactive)
CCN(CC)C(=O)N1CCN(C)CC1			89.3% (inactive)
CN1CCN(S(=O)(=O)c2ccc(-c3ccc4c(Nc5ccc6nn[nH]c6c5)ccnc4c3)cc2)CC1			151% (inactive)
COc1ccc(OC)c(NCc2ccc3nc(N)nc(N)c3c2Cl)c1	2.3 µM	4.7 µM	-0.467% (active)
COc1ccc2nccc(NC(=O)C3CCN(CCc4ccc(Cl)cc4)CC3)c2n1			48.8% (inactive)
CCc1ccc(C(NCc2nc(N)nc(N(C)C)n2)C(C)C)cc1 (stereo unspecified)			49.1% (inactive)
